ELG1 DNA repair – inhibitors of ELG1-dependent DNA repair in HEK293T cells; AID 504467; HEK293T ELG1-luciferase reporter, luminescence, 16 h; DNA damage induced by 5-fluorouridine; actives 2.3% (n = 330,000); Potency, µM (series often up to 46.1 µM), most hits filed as inhibitors; note: nearly all actives have a fitted effect of over 55% in size
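Overnight (16 hr) co-exposure of 2,000 cells/well to 5-fluorouridine and compound at 37 °C preceded detection. Luciferase was quantified via ONE-Glo luminescence; loss of signal denotes inhibition.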
A549 tox – kills or reduces viability of A549 cells in Nrf2 counter-screen | AID 504648 | actives 0.16% (n = 390,000) | Potency, µM (titrated, usually from 46 µM), usual class: inhibitors | A549 ARE-Fluc cells, CellTiter-Fluor viability, 18-24 h
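Cytotoxicity counterscreen: CellTiter-Fluor fluorescence was measured in A549 ARE_Fluc cells after 18-24 h of compound exposure in a concentration series. The subsequent BugLite luminescent read reports ARE-luciferase activity.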
Nrf2 inh – blocks Nrf2 signaling; A549 ARE-Fluc reporter, luciferase luminescence, 18-24 h; Potency, µM (series often up to 46 µM), actives largely listed as inhibitors; actives 2.1% (n = 360,000); AID 504444; note: nearly all actives have a fitted effect of over 60% in size
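Concentration-response testing used A549 ARE_Fluc cells at 5000 cells/well. Following an 18-24 h compound incubation, viability was read by fluorescence (Ex 405/Em 525) and luciferase output by luminescence.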
Nrf2 ARE act – Nrf2 pathway activation; Potency, µM (titrated, usually from 46.1 µM), most hits filed as activators; AID 624171; actives 0.31% (n = 410,000); AREc32 ARE-luciferase reporter (MCF7-derived line), luminescence, 24 h; note: nearly all actives have a fitted effect of over 65% in size
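Cells of the AREc32 ARE-luciferase line are plated in OPTI-MEM containing 5% FBS and left overnight at 37 deg C. Compounds are pinned in, incubation continues 24 hr, and firefly luciferase signal is then measured.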
Hits are given with their value; n = inactive; u = inconclusive; x = no result given. Only some compounds are listed: those with a hit (about 3.7% of all), similar ones and a draw of the others. Calls come from the whole dose curve; as a rule, active = well fitted curve in the direction sought with a large enough effect; inconclusive = small, poorly fitted or top-dose-only effect, or another doubt; inactive = no such curve, though single readings can be large; an effect the other way counts as inactive or inconclusive.

SMILES	ELG1 DNA repair	A549 tox	Nrf2 inh	Nrf2 ARE act
COc1cccc(/C=N/NC(=O)c2cc3c(OC)ccc(OC)c3[nH]2)c1O	3.7µM	n	u	n
O=C(COc1cccc(Cl)c1)N/N=C\c1cc2ccccc2nc1Cl	n	n	n	n
Cc1cc(O)cc(O)c1C(=O)Cc1ccccc1	10µM	n	n	n
Cc1nc([N+](=O)[O-])c(Br)n1CC(=O)c1ccc(F)cc1	n	n	n	n
O=C(Nc1ccc2nc(SCC(=O)N3CCOCC3)sc2c1)c1cccc(Cl)c1	x	u	23µM	n
COC(=O)/C=C1/S/C(=N/N=C/c2ccco2)NC1=O	n	n	n	10µM
N#C/C(=C/c1cccs1)c1ccccn1	u	n	u	u
CCn1cc(S(=O)(=O)c2cccc(C)c2)c(=O)c2cc(F)c(N3CCCCC3C)cc21 (stereo not drawn)	x	n	n	n
Cc1ccc(S(=O)(=O)Nc2ccc3c(c2)CCC3)cc1	n	u	12µM	n
CC[C@]12c3[nH]c4ccc(Cl)cc4c3CCN1C(=O)[C@@H](CC(=O)NCCC1=CCCCC1)C[C@@H]2C(=O)N1CCN(C(=O)c2ccco2)CC1	16µM	u	16µM	n
COC(=O)c1cc(CSc2nnc(-c3ccccc3)c(-c3ccccc3)n2)oc1C	21µM	n	21µM	n
NC(=O)c1cc(S(=O)(=O)NCCc2ccc(S(N)(=O)=O)cc2)cs1	n	n	n	n
O=C1C=C(c2ccccc2Oc2ccccc2)C[C@@H](c2ccc3c(c2)OCO3)C1	6.51µM	n	u	n
COc1ccc(NC(=O)c2c(C)oc3ccc(O)c(CN4CCCCCC4)c23)cc1Cl	x	n	u	n
CCc1nc(SCC(=O)N2CCC(C)CC2)c2c(=O)n(C)c(=O)n(C)c2n1	21µM	n	n	n
CCOC(=O)c1c(C)[nH]c(C(=O)OC(C)C(=O)Nc2ccccc2OC)c1C (stereo not drawn)	u	n	15µM	n
Cc1ccc2nc(Cl)c3cc(C(=O)NC4CCC(C)CC4)sc3c2c1 (stereo not drawn)	x	n	n	n
COc1ccccc1NC(=O)C1=C(C)N(c2ccccc2)C(=S)NC1c1cccc(C(F)(F)F)c1 (stereo not drawn)	u	n	15µM	n
COc1ccc(NC(=O)CCCN2C(=O)CN(C)C2=O)cc1Cl	n	n	n	n
CCOC(=O)C1CCCN(S(=O)(=O)c2ccc(S(=O)(=O)N(CC)CC)cc2)C1 (stereo not drawn)	u	n	u	n
COC(=O)c1[nH]c2c(c1C)C(=O)CC(c1cccc(OC)c1)C2 (stereo not drawn)	n	u	n	n
O=C(N/N=C\c1ccco1)Nc1cccc(Cl)c1	u	n	u	5.01µM
CN(CC(=O)Nc1ccc(Cl)c(C(F)(F)F)c1)C(=O)c1ccc(S(=O)(=O)N2CCOCC2)cc1	x	n	u	n
CCOC(=O)c1c(C)[nH]c(C)c1S(=O)(=O)N1CCC(C(=O)NCc2ccccc2)CC1	x	n	n	n
CCCc1ccc(OC(C)c2nc(-c3ccc(-n4cccc4)cc3)no2)cc1 (stereo not drawn)	x	n	23.1µM	n
SMILES	ELG1 DNA repair	A549 tox	Nrf2 inh	Nrf2 ARE act
Cc1ccc(-n2c(=O)[nH]c3ncccc3c2=O)cc1	n	n	n	n
O=C(Nc1ccc(F)c(S(=O)(=O)N2CCOCC2)c1)C1CCCCC1	u	n	n	n
CCOC(=O)c1ccc(N2C(=O)c3n[nH]c(-c4cccs4)c3C2c2cccc(OC)c2)cc1 (stereo not drawn)	x	u	21µM	n
O=C(C[n+]1cc(-c2ccc(Cl)cc2)n2c1CCCCC2)c1ccccc1	n	n	n	n
COc1ccc(N/N=C(/C(C)=O)N2CCCc3ccccc32)cc1	n	n	6.5µM	n
Fc1cccc(Cl)c1/C=N/Nc1ccccn1	u	n	u	u
COC(=O)[C@@H](NC(=O)O[C@@H]1C(=O)c2cc(Br)ccc2O[C@H]1c1cccc(OC)c1)C(C)C	n	x	x	x
Cc1ccccc1NC(=O)CSc1nc(COc2ccccc2)nc2ccccc12	26µM	n	u	n
Cc1ccc(C)c(Oc2cc(NC(=O)CCCn3nc(C)c([N+](=O)[O-])c3C)cc([N+](=O)[O-])c2)c1	u	u	23µM	n
Cc1ccc(NC(=O)CSc2ccccc2NC(=O)c2ccccc2Cl)cc1Cl	23.1µM	u	25.9µM	n
CCOc1ccc(CCNC(=O)CN2C(=O)COc3ccc(S(=O)(=O)N(CC)CC)cc32)cc1	x	n	23µM	n
Cc1cccc(NS(=O)(=O)c2ccc(NC(=O)CN(c3cc([N+](=O)[O-])ccc3C)S(C)(=O)=O)cc2)c1	n	u	18µM	n
Cc1ccc(Cn2ncc3c(N4CCN(C)CC4)ncnc32)cc1	u	n	n	n
O=C(CSc1nc(-c2ccc(F)cc2)[nH]c1-c1ccccc1)NCC1CCCO1 (stereo not drawn)	x	n	n	n
CN(C)c1ccc(SC#N)cc1	18µM	n	n	n
CC(=O)Nc1ccc(OCC(O)Cn2c3ccccc3c3ccccc32)c(C)c1 (stereo not drawn)	u	n	n	n
N/C(=N\OC(=O)c1ccc(Cl)cc1Cl)c1ccncc1	u	n	u	n
Cc1ccc(NC(=O)CSc2ccccc2NC(=O)c2ccccc2)cc1Cl	u	n	u	n
COc1ccc(NS(=O)(=O)c2ccc(C)c(C(=O)NC3CCN(Cc4ccccc4)CC3)c2)cc1	n	n	13µM	n
CCCc1nc2ccccc2c(=O)n1/N=C/c1ccc(O)cc1O	u	n	n	n
COc1ccc(S(=O)(=O)Nc2ccc3c(c2)N(C(C)=O)CCC3)cc1	n	n	12µM	n
COc1cccc(-c2c(C#N)c(N)nc3c2c(C)nn3-c2ccccc2)c1O	u	u	25.9µM	n
CCC(=O)Nc1nnc(S(=O)(=O)N(C)Cc2ccccc2)s1	x	n	n	n
CCOc1ccc(N2C(=O)C(Cl)=C(Nc3ccccc3O)C2=O)cc1	u	n	n	12.6µM
Cc1ccc2nc(CSc3nnc(Nc4ccccc4C)s3)cc(=O)n2c1	25.9µM	n	n	n
SMILES	ELG1 DNA repair	A549 tox	Nrf2 inh	Nrf2 ARE act
Nc1c(N(CCC2=CCCCC2)C(=O)COc2ccc(F)cc2Cl)c(=O)[nH]c(=O)n1Cc1ccccc1	x	u	23µM	n
CC(=O)N1c2c(cc(Br)cc2S(=O)(=O)N2CCN(c3ccccc3F)CC2)CC1C (stereo not drawn)	u	n	23µM	n
Cc1ccnc(N(C(=O)c2cccs2)C(=O)c2cccs2)c1	u	n	n	10µM
CCOC(=O)C(C)(C)N(Cc1ccc(Cl)cc1)S(=O)(=O)c1ccc(Cl)c([N+](=O)[O-])c1	18.4µM	x	x	x
CN1/C(=C\C(=S)NC(=O)c2cccc(Br)c2)C(C)(C)c2ccccc21	u	n	20.6µM	n
O=C(Nc1ccc2nc(SCC(=O)N3CCCC3)sc2c1)c1cccc(Br)c1	x	n	18µM	n
CCOC(=O)COc1ccc(C(=O)Nc2cccc(Cl)c2C)cc1	n	n	n	n

Bioassay records: PubChem BioAssay, National Center for Advancing Translational Sciences (NCATS)
